Compound activity: PubChem BioAssay, several laboratories
Most compounds without a hit are left out; they make up all but 4% or so of the library.
GDH-TPI inh: inhibits GDH-TPI coupling enzymes, artifact for Mtb FBA screen; GDH-TPI coupled enzyme counterscreen, NADH absorbance; inhibition, % at 4.8 µM; 1.2% of 360,000 active; AID 588335;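 also: 0% = DMSO wells and 100% = wells lacking the enzyme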
Mtb betalactam: beta-lactam sensitization of Mtb H37Rv; M. tuberculosis H37Rv growth with meropenem, percent inhibition; inhibition, % at 25 µM; 0.27% of 330,000 active; AID 434955; call rule not given here;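 also: growth measured after seven days incubation then overnight dye step; 0% = bacteria only wells and 100% = bacteria with antibiotic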
Mtb FBA inh: inhibitors of M. tuberculosis fructose-bisphosphate aldolase; inhibition, % at 1 µM; purified M. tuberculosis FBA, fluorescence read-out; AID 588726; 2.3% of 360,000 active; in the data active = inhibition above about 27%;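 also: 0% = vehicle and 100% = reference inhibitor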
Target sequence (P9WQA3 whole entry, looked up): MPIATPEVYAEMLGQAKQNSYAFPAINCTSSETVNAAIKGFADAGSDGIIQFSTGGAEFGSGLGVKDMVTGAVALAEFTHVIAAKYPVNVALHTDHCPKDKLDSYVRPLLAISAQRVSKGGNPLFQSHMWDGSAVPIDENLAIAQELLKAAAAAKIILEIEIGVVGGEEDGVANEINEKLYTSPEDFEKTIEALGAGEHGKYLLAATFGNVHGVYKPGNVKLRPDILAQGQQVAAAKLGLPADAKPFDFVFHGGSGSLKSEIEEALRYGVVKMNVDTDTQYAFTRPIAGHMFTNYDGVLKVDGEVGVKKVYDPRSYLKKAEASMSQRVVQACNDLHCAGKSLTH
CCHF vOTU inh-1: CCHFV vOTU protease inhibition. 0.55% of 370,000 active. inhibition, % at 11.5 µM. Pep-AMC fluorescence; also: 0% = vehicle wells with enzyme and 100% = no enzyme wells
MazF activator: MazEF (E. coli) toxin RNase activation. activation, % at 20 µM. FAM/BHQ RNA-DNA oligo cleavage fluorescence, 5 h. 0.32% of 350,000 active. P0AE70; in the data active = activation above about 50%
Target sequence (P0AE70 whole entry, looked up): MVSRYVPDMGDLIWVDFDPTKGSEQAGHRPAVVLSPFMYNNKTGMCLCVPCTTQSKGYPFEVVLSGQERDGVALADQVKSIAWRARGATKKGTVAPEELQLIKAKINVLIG
CCHF vOTU inh-2: confirmation of CCHF virus vOTU protease inhibitors; shares compounds with CCHF vOTU inh-1; Recombinant CCHFV vOTU, Pep-AMC fluorescence; inhibition, % at 11.5 µM; 17% of 1,900 active
Numbers without * were called inactive; ? = inconclusive; . = no result given. Rule as the data show it, unless noted: active = inhibition above about 30%; inactive = the rest.

SMILES	GDH-TPI inh	Mtb betalactam	Mtb FBA inh	CCHF vOTU inh-1	MazF activator	CCHF vOTU inh-2
CCCCN(C)C(=O)c1ccc(Nc2nc(C(N)Cc3ccc(C(F)(F)F)cc3)cs2)nc1 (stereo not given)	8.2	.	-1.7	32.2*	.	-9.4
CCCC[n+]1c2ccccc2cc2ccccc21	-17.2	-6.4	11.1	-23.7	7.7	.
CN(C)CCCNc1cc(O)c2ncccc2c1	7.7	4.3	6.4	92.4*	-83.5	94.2*
COC(=O)[C@]12C[C@H](CC(=O)NCCCCc3ccccc3)C(=O)N(Cc3ccco3)C1=C[C@H](C(C)(C)C)O[C@@H]2C	.	.	.	26.6	.	.
COc1ccccc1CNC(=O)CCc1c(C)nc2cc(-c3ccccc3OC)nn2c1C	9.3	5.5	16.5	5.9	-3.3	.
CN1C(=O)c2ccc(NC(=O)CSc3ccccc3)cc2C1=O	5.2	-1.0	-1.4	9.7	9.7	.
CC(=O)O[C@@H]1CCC[C@@]2(C(=O)Nc3ccccc32)[C@H]1NC(=O)C(C)C	.	.	.	-4.8	.	.
N#C/C(=C\c1ccc(O)cc1)C(=O)N1CCCC1	15.6	-5.7	-0.1	-5.0	3.5	.
COc1ccc(O)c(C(=O)CC(=O)c2ccccc2C)c1	9.5	87.8	21.6	-6.1	-0.8	.
CC(C)C(N)c1csc(Nc2ccc(C(=O)c3ccccc3)cc2)n1 (stereo not given)	22.8	.	0.8	36.9*	.	-11.9
CCCCc1c(-c2ccccc2OC)ncn1Cc1ccc(C)cc1	.	.	.	22.9	.	.
CC(C)Oc1cccc(-c2cc(C(=O)NN3CCOCC3)c3ccccc3n2)c1	13.7	-6.9	-1.8	-0.5	1.6	.
Cc1cccc(OCC(C)CN2CCC(C(O)(c3ccccc3)c3ccccc3)CC2)c1 (stereo not given)	.	.	.	23.4	.	.
CCC(=O)N(CCC(c1ccccc1)c1ccco1)Cc1cccs1 (stereo not given)	11.4	-4.4	1.9	33.8*	-4.3	-9.9
COc1cccc(/C=N/NC(=O)CC2C(=O)NN=C2C)c1OC (stereo not given)	11.8	-10.2	11.9	10.9	2.2	.
O=C(c1ccccc1)N1CCC2CCN(S(=O)(=O)c3ccccc3)CC21 (stereo not given)	.	.	.	-5.4	.	.
CN(C)c1ccc2nc3ccc(=O)cc-3sc2c1	10.6	.	0.3	76.5*	-2.7	50.2*
Cc1ccc(/C=C(\CCC(=O)O)c2nc3ccccc3s2)cc1[N+](=O)[O-]	34.4*	5.5	-3.0	31.2*	2.5	21.4
COc1cc(C=NNC(=O)c2ccccc2NS(=O)(=O)c2cccs2)cc(OC)c1O	22.6	5.2	-0.3	10.2	3.5	.
OC(c1ccccc1)(c1ccccc1)C1CCN(CCCOc2ccc(OC(F)(F)F)cc2)CC1	.	.	.	30.7*	.	-0.6
COc1cc(/C=N/NC(=O)c2cc[n+]([O-])cc2)ccc1O	29.0	-13.0	-1.8	30.4*	-4.8	-11.0
O=C(Nc1ccc(C(=O)O)cc1)/C(=C\C=C\c1ccccc1)NC(=O)c1cccc(Br)c1	42.1*	-0.5	-2.7	29.9*	-7.0	22.4
COc1ccc(-c2cc3c(o2)CCCC3OCCN2CCOCC2)cc1 (stereo not given)	.	.	.	-13.1	.	.
Cc1ccc(-n2c(SCc3cccc4ccccc34)nnc2-c2ccccn2)cc1	.	.	.	22.4	.	.
CCOC(=O)C1CCN(Cc2oc(CO)cc(=O)c2O)CC1	-3.1	?	-3.2	41.3*	0.4	-13.3
SMILES	GDH-TPI inh	Mtb betalactam	Mtb FBA inh	CCHF vOTU inh-1	MazF activator	CCHF vOTU inh-2
CCc1nnc(NS(=O)(=O)c2ccc(NC(=O)/C=C/c3ccccc3Cl)cc2)s1	7.3	-3.8	-0.8	35.3*	-5.2	5.4
CCN(CC)CCCNC1=C(Cl)C(=O)c2ccccc2C1=O	3.7	5.0	-5.5	55.9*	-10.4	56.2*
CCOC(=O)COc1nc(-c2ccc(C)cc2)cc(-c2ccco2)c1C#N	-12.2	12.7	0.9	-5.0	7.5	.
O=C1C=CC(=O)c2c(O)c(N3CCN(CCO)CC3)c(Cl)c(O)c21	12.4	.	7.9	101.7*	3.9	97.8*
COCCn1c(-c2ccc(Cl)cc2)cnc1SCC(=O)NCCc1ccc(OC)c(OC)c1	3.5	1.9	-0.4	29.6*	2.1	-15.8
Fc1ccc(Cn2ccc3ccc(-c4ccc5ccn(Cc6ccccc6)c5c4)cc32)cc1	.	.	.	11.2	.	.
OC(c1ccccc1)(c1ccccc1)C1CCN(CCCOc2cccc(Cl)c2)CC1	.	.	.	37.5*	.	-0.9
CC(C)CCCCCCNC(=S)Nc1ccc(S(=O)(=O)N2CCOCC2)cc1	8.7	5.9	-0.5	31.0*	-2.4	10.9
COc1ccc(/C=C(\NC(=O)c2ccco2)C(=O)NCCc2nc3ccccc3[nH]2)cc1	5.9	-4.8	0.4	2.8	4.9	.
COc1ccc(CCNC(=O)CSCc2ccc(Cl)cc2)cc1OC	-12.0	-0.2	0.6	-8.7	-4.3	.
CC(C)(C)c1ccc(S(=O)(=O)Nc2ccc(C(O)(C(F)(F)F)C(F)(F)F)cc2)cc1	-11.3	.	-2.3	48.7*	.	10.3
CN=C(Nc1ccc(Cl)cc1)c1ccc(C(F)(F)F)cc1	5.3	-5.6	0.8	35.8*	-1.0	-4.7
O=C(Cn1cnc2ccccc2c1=O)NCCC(=O)Nc1ccc(F)cc1	17.8	1.7	0.0	55.9*	5.4	-15.5
CCCC(=Nc1ccccc1)C1=C(O)C(C(=O)OC)C(C)(C)CC1=O (stereo not given)	-4.1	-1.2	2.2	-11.7	4.4	.
COc1cccc(CNC(=O)C2CCC(CNS(=O)(=O)c3cccc4cccnc34)CC2)c1OC (stereo not given)	.	.	.	-7.1	.	.
COc1ccc(-c2n[nH]c(=S)n2-c2cc(OC)ccc2OC)cc1	0.5	-0.8	0.6	-7.5	7.7	.
O=C(O)CSc1cc(C(=O)c2cc(F)ccc2O)cn2c(=O)c3c(-c4ccccc4)csc3nc12	23.4	3.5	9.2	32.9*	-10.1	6.3
CN(C)C(CNC(=O)c1cccc(C(F)(F)F)c1)c1ccco1 (stereo not given)	-3.7	-4.2	1.7	-10.8	7.7	.
COc1ccc(NC(=O)CSc2nnc(-c3n[nH]c4c3CCC4)n2N)cc1OC	.	.	.	-7.7	.	.
CC(=O)OCCCNc1cc(SCc2ccco2)c2nonc2c1[N+](=O)[O-]	17.3	97.7	-3.5	55.0*	3.0	-17.7
Cc1c(C=O)c(=O)n(-c2ccccc2)n1-c1ccccc1	24.7	2.3	3.1	32.1*	1.5	-18.8
O=C(Nc1nc(Cc2ccccc2)c(Cc2ccccc2)n1Cc1ccccc1)c1ccccc1	.	.	.	1.7	.	.
O=c1c2c(nc3cc(-c4ccc(F)cc4)[nH]n13)CCCC2	0.0	5.4	22.1	-2.5	17.3	.
O=C(Nc1c(-c2ccccc2)[nH][nH]c1=O)c1ccc2c(c1)OCO2	.	.	.	10.4	.	.
CC(C)CNC(=O)C1(C)CCCCCN1Cc1ccccc1-c1ccccc1 (stereo not given)	2.2	.	-0.3	34.7*	.	9.4
O=C(N/N=C/c1cccc(O)c1)c1ccccc1O	15.9	-0.9	-2.0	15.8	-0.4	.
